Assay results as given in PubChem BioAssay AID1159580 (chemical genetic matrix, 2015).
Several values for one entry are separate records, joined by “and”; a condition that tells them apart may be missing. Equal entries are not always repeated. Screen size: about 5,500 compounds; about 2,000 (36%) were called active. Another 18% or so got no clear call; they are omitted. Rule as the data show it: active = normalized growth mostly below about 0.91 (no sharp cut-off); inconclusive = no clear call, values can overlap the other calls; inactive = mostly above about 0.92. The list shows a part of the results.

Test: chemical genetic growth profiling, strain panel (AID 1159580);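 also: tested at 20 µM; growth read once vehicle control cultures reached saturation at 30 °C; 1 = growth at the plate median or of vehicle wells; lower values mean less growth of the strain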
Details: growth OD

Measured: normalized growth

Nc1nc(N)c2nc(CNc3ccc(C(=O)NC(CCC(=O)O)C(=O)O)cc3)cnc2n1 (stereo unspecified)
inactive: S. cerevisiae deletion strains, locus YKL009W, strain mrt4, active compounds read low 0.972 | S. cerevisiae deletion strains, locus YKL068W, active compounds read low 0.981 | S. cerevisiae deletion strains, locus YKL085W, strain MDH1 (second series), active compounds read low 0.986 | S. cerevisiae deletion strains, locus YKL085W, strain MDH1, active compounds read low 0.986 | S. cerevisiae deletion strains, locus YKL160W, strain elf1, active compounds read low 0.968 | S. cerevisiae deletion strains, locus YKL190W, strain CNB1, active compounds read low 1.01 | S. cerevisiae deletion strains, locus YKR001C, strain vps1, active compounds read low 0.989 | S. cerevisiae deletion strains, locus YKR026C, strain gcn3, active compounds read low 0.997 | S. cerevisiae deletion strains, locus YKR091W, strain srl3, active compounds read low 0.99 | S. cerevisiae deletion strains, locus YLL001W, strain dnm1, active compounds read low 0.941 | S. cerevisiae deletion strains, locus YLL026W, active compounds read low 0.996 | S. cerevisiae deletion strains, locus YLL041C, strain sdh2, active compounds read low 0.971 | S. cerevisiae deletion strains, locus YLR027C, strain aat2, active compounds read low 1 | S. cerevisiae deletion strains, locus YLR039C, strain RIC1, active compounds read low 1.01 | S. cerevisiae deletion strains, locus YLR058C, strain SHM2, active compounds read low 1 | S. cerevisiae deletion strains, locus YLR102C, strain apc9, active compounds read low 0.972 | S. cerevisiae deletion strains, locus YLR221C, strain rsa3, active compounds read low 1.06 | S. cerevisiae deletion strains, locus YLR258W, strain gsy2, active compounds read low 0.974 | S. cerevisiae deletion strains, locus YLR262C, strain YPT6 (second series), active compounds read low 1.03 | S. cerevisiae deletion strains, locus YLR262C, strain YPT6, active compounds read low 0.952 | S. cerevisiae deletion strains, locus YLR268W, strain sec22, active compounds read low 0.977 | S. cerevisiae deletion strains, locus YLR320W, strain mms22, active compounds read low 1.05 | S. cerevisiae deletion strains, locus YLR330W, strain CHS5, active compounds read low 1.01 | S. cerevisiae deletion strains, locus YLR342W, strain FKS1 (second series), active compounds read low 1.07 | S. cerevisiae deletion strains, locus YLR342W, strain FKS1, active compounds read low 1.01 | S. cerevisiae deletion strains, locus YLR357W, strain rsc2, active compounds read low 0.963 | S. cerevisiae deletion strains, locus YLR370C, strain arc18, active compounds read low 0.99 | S. cerevisiae deletion strains, locus YLR371W, strain rom2, active compounds read low 0.973 | S. cerevisiae deletion strains, locus YLR384C, strain iki3, active compounds read low 0.988 | S. cerevisiae deletion strains, locus YLR418C, strain cdc73, active compounds read low 1.02 | S. cerevisiae deletion strains, locus YML016C, strain PPZ1, active compounds read low 0.992 | S. cerevisiae deletion strains, locus YML032C, strain rad52, active compounds read low 1.01 | S. cerevisiae deletion strains, locus YML120C, strain ndi1, active compounds read low 0.979 | S. cerevisiae deletion strains, locus YML124C, strain tub3, active compounds read low 0.988 | S. cerevisiae deletion strains, locus YMR058W, strain fet3, active compounds read low 0.984 | S. cerevisiae deletion strains, locus YMR078C, strain ctf18, active compounds read low 0.974 | S. cerevisiae deletion strains, locus YMR125W, strain sto1, active compounds read low 0.967 | S. cerevisiae deletion strains, locus YMR129W, active compounds read low 1 | S. cerevisiae deletion strains, locus YMR205C, strain PFK2, active compounds read low 0.965 | S. cerevisiae deletion strains, locus YMR223W, strain ubp8, active compounds read low 0.989 | S. cerevisiae deletion strains, locus YMR231W, strain pep5, active compounds read low 1 | S. cerevisiae deletion strains, locus YMR263W, strain SAP30, active compounds read low 0.99 and 1 | S. cerevisiae deletion strains, locus YMR307W, strain GAS1, active compounds read low 1.16 | S. cerevisiae deletion strains, locus YNL067W, strain RPL9B, active compounds read low 0.975 | S. cerevisiae deletion strains, locus YNL071W, strain lat1, active compounds read low 0.998 | S. cerevisiae deletion strains, locus YNL128W, strain TEP1, active compounds read low 1 | S. cerevisiae deletion strains, locus YNL153C, strain GIM3, active compounds read low 1 | S. cerevisiae deletion strains, locus YNL175C, strain NOP13, active compounds read low 0.989 | S. cerevisiae deletion strains, locus YNL197C, strain WHI3, active compounds read low 0.956 | S. cerevisiae deletion strains, locus YNL209W, strain ssb2, active compounds read low 0.987 | S. cerevisiae deletion strains, locus YNL224C, strain SQS1, active compounds read low 0.981 | S. cerevisiae deletion strains, locus YNL233W, strain BNI4, active compounds read low 1.01 | S. cerevisiae deletion strains, locus YNL248C, strain rpa49, active compounds read low 1.02 | S. cerevisiae deletion strains, locus YNL250W, strain rad50, active compounds read low 0.945 | S. cerevisiae deletion strains, locus YNL271C, strain bni1, active compounds read low 0.984 | S. cerevisiae deletion strains, locus YNL298W, strain CLA4, active compounds read low 0.995 | S. cerevisiae deletion strains, locus YNL307C, strain MCK1, active compounds read low 0.977 | S. cerevisiae deletion strains, locus YNL322C, strain KRE1 (second series), active compounds read low 0.976 | S. cerevisiae deletion strains, locus YNL322C, strain KRE1, active compounds read low 0.998 and 1.01 | S. cerevisiae deletion strains, locus YNR049C, strain mso1, active compounds read low 0.987 | S. cerevisiae deletion strains, locus YNR052C, strain pop2, active compounds read low 0.991 | S. cerevisiae deletion strains, locus YOL006C, strain TOP1, active compounds read low 0.981 | S. cerevisiae deletion strains, locus YOL012C, strain htz1 0.761 | S. cerevisiae deletion strains, locus YOL147C, strain pex11, active compounds read low 0.998 | S. cerevisiae deletion strains, locus YOR001W, strain rrp6, active compounds read low 1.01 | S. cerevisiae deletion strains, locus YOR061W, strain CKA2, active compounds read low 0.99 | S. cerevisiae deletion strains, locus YOR069W, strain VPS5, active compounds read low 0.992 | S. cerevisiae deletion strains, locus YOR070C, strain gyp1, active compounds read low 0.997 | S. cerevisiae deletion strains, locus YOR080W, strain dia2, active compounds read low 1.01 | S. cerevisiae deletion strains, locus YOR083W, strain WHI5 (second series), active compounds read low 1 | S. cerevisiae deletion strains, locus YOR083W, strain WHI5, active compounds read low 0.967 | S. cerevisiae deletion strains, locus YOR106W, strain vam3, active compounds read low 0.94 | S. cerevisiae deletion strains, locus YOR136W, strain idh2, active compounds read low 0.994 | S. cerevisiae deletion strains, locus YOR144C, strain elg1, active compounds read low 1 | S. cerevisiae deletion strains, locus YOR184W, strain ser1, active compounds read low 0.99 | S. cerevisiae deletion strains, locus YOR265W, strain rbl2, active compounds read low 0.989 | S. cerevisiae deletion strains, locus YOR270C, strain vph1, active compounds read low 1.05 | S. cerevisiae deletion strains, locus YOR290C, strain snf2, active compounds read low 0.933 | S. cerevisiae deletion strains, locus YOR316C, strain cot1, active compounds read low 0.986 | S. cerevisiae deletion strains, locus YPL051W, strain arl3, active compounds read low 1 | S. cerevisiae deletion strains, locus YPL055C, strain LGE1, active compounds read low 1.02 and 0.989 | S. cerevisiae deletion strains, locus YPL078C, strain atp4, active compounds read low 0.955 | S. cerevisiae deletion strains, locus YPL106C, strain sse1, active compounds read low 0.956 | S. cerevisiae deletion strains, locus YPL240C, strain hsp82, active compounds read low 0.992 | S. cerevisiae deletion strains, locus YPL241C, strain CIN2, active compounds read low 1.01 | S. cerevisiae deletion strains, locus YPR119W, strain clb2, active compounds read low 0.987 | S. cerevisiae deletion strains, locus YPR141C, strain kar3, active compounds read low 0.98 | S. cerevisiae deletion strains, locus YPR163C, strain tif3, active compounds read low 1 | S. cerevisiae deletion strains, locus YPR167C, strain met16, active compounds read low 0.989 | S. cerevisiae deletion strains, strain wtn01, active compounds read low 0.965 | S. cerevisiae strains, strain wild type, active compounds read low 1.01
